# Results filed as inconclusive are left out. The source made the active and inactive calls. Rule for the calls, unless noted: active = hit-call score of the fitted dose curve at least 0.9, where 1 is the maximum; inactive = score below 0.9.
# What was measured:
# [1] = read-out: Interleukin-1 alpha (IL1a), IL1A (gene 3552); assay: BSK_LPS_IL1a: BioMAP Diversity Plus: LPS Assay for Interleukin-1 alpha (IL1a) Biomarker Activity (AID 2283080); conditions: primary human HUVEC with PBMC; actives raise or lower the signal
# Method in brief: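 Human umbilical vein endothelial cells co-cultured with peripheral blood mononuclear cells were LPS-stimulated and exposed to test chemicals for 24 h. IL-1 alpha was quantified by ELISA, with bidirectional curve fitting against DMSO as the negative control and baseline.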
# [2] = read-out: Monocyte Chemoattractant Protein-1 (MCP1), CCL2 (gene 6347); assay: BSK_LPS_MCP1: BioMAP Diversity Plus: LPS Assay for Monocyte Chemoattractant Protein-1 (MCP1) Biomarker Activity (AID 2283081); conditions: primary human HUVEC with PBMC; actives raise or lower the signal;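 for AC50: secreted MCP-1 protein quantified by ELISA in culture supernatant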
# Method in brief: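 HUVEC plus PBMC co-culture (human primary cells, LPS system) exposed to test chemical for 24 h; MCP-1 measured by ELISA. Bidirectional curve fitting against DMSO baseline; parallel SRB total-protein staining flags overt cytotoxicity.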
# [3] = BSK_LPS_PGE2: BioMAP Diversity Plus: LPS Assay for Prostaglandin E2 (PGE2) Biomarker Activity (AID 2283082); conditions: primary human HUVEC with PBMC; actives raise or lower the signal
# Method in brief: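 HUVEC plus PBMC co-culture stimulated with LPS; secreted PGE2 quantified by ELISA 24 h after chemical dosing. Activity fitted bidirectionally against DMSO as negative control and baseline; parallel SRB total-protein staining served as cytotoxicity check.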
# [4] = read-out: Macrophage colony-stimulating factor (MCSF), CSF1 (gene 1435); assay: BSK_LPS_MCSF: BioMAP Diversity Plus: LPS Assay for Macrophage colony-stimulating factor (MCSF) Biomarker Activity (AID 2283083); conditions: primary human HUVEC with PBMC; actives raise or lower the signal
# Method in brief: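 Human umbilical vein endothelial cells co-cultured with peripheral blood mononuclear cells were exposed to compound for 24 h. M-CSF levels were measured by ELISA, and bidirectional curve fitting used DMSO as the negative control and baseline.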
# [5] = read-out: Tissue Factor, F3 (gene 2152); assay: BSK_LPS_TissueFactor: BioMAP Diversity Plus: LPS Assay for Tissue Factor Biomarker Activity (AID 2283084); conditions: primary human HUVEC with PBMC; actives raise or lower the signal
# Method in brief: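 Human umbilical vein endothelial cells co-cultured with peripheral blood mononuclear cells were dosed and stimulated with LPS. Cell-surface CD142 was quantified by ELISA at 24 h. Activity was fitted bidirectionally against DMSO baseline.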
# [6] = read-out: Tumor necrosis factor (Homo sapiens) (UniProt P01375); assay: BSK_LPS_TNFa: BioMAP Diversity Plus: LPS Assay for Tumour Necrosis Factor alpha (TNFa) Biomarker Activity (AID 2283085); conditions: primary human HUVEC with PBMC; actives raise or lower the signal
# Method in brief: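 Human umbilical vein endothelial cells co-cultured with PBMC were exposed to test chemical and TNFa measured by ELISA 24 h after dosing. Bidirectional curve fitting was done relative to DMSO as negative control and baseline.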
# [7] = read-out: Vascular cell adhesion molecule 1 (VCAM1), VCAM1 (gene 7412); assay: BSK_LPS_VCAM1: BioMAP Diversity Plus: LPS Assay for Vascular cell adhesion molecule 1 (VCAM1) Biomarker Activity (AID 2283086); conditions: primary human HUVEC with PBMC; actives raise or lower the signal
# Method in brief: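 Human umbilical vein endothelial cells co-cultured with peripheral blood mononuclear cells under LPS stimulation were exposed to test chemical for 24 h. VCAM-1 levels were then measured by ELISA, with bidirectional curve fitting relative to DMSO as negative control and baseline.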
# CD38, CD38 (gene 952) = assay: BSK_SAg_CD38: BioMAP Diversity Plus: SAg Assay for CD38 Biomarker Activity (AID 2283087); conditions: primary human HUVEC with PBMC; actives raise or lower the signal
# Method in brief: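 Fluorescence ELISA of cell-surface CD38 served as the read-out, with either increase or decrease fitted against DMSO controls. Cells were a human umbilical vein endothelium plus PBMC co-culture under SEB/TSST-1 stimulation, measured 24 h after dosing.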
# CD40, CD40 (gene 958) = assay: BSK_SAg_CD40: BioMAP Diversity Plus: SAg Assay for CD40 Biomarker Activity (AID 2283088); conditions: primary human HUVEC with PBMC; actives raise or lower the signal
# Method in brief: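 Human umbilical vein endothelial cells co-cultured with PBMC; CD40 levels measured by ELISA with fluorescence read-out 24 h after chemical dosing. Gain or loss of signal fitted bidirectionally against DMSO baseline.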
# CD69, CD69 (gene 969) = assay: BSK_SAg_CD69: BioMAP Diversity Plus: SAg Assay for CD69 Biomarker Activity (AID 2283089); conditions: primary human HUVEC with PBMC; actives raise or lower the signal;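 for AC50: cell surface CD69 protein quantified by ELISA with fluorescence detection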
# Method in brief: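 Primary human vascular co-culture (umbilical vein endothelium with peripheral blood mononuclear cells) exposed to test chemical for 24 h. CD69 levels quantified by fluorescence ELISA; DMSO served as negative control for bidirectional fitting.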
# [8] = read-out: Monocyte Chemoattractant Protein-1 (MCP1), CCL2 (gene 6347); assay: BSK_SAg_MCP1: BioMAP Diversity Plus: SAg Assay for Monocyte Chemoattractant Protein-1 (MCP1) Biomarker Activity (AID 2283090); conditions: primary human HUVEC with PBMC; actives raise or lower the signal
# Method in brief: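 MCP-1 levels in the endothelial–PBMC SAg co-culture were quantified by ELISA at 24 h post-dosing; both increases and decreases versus DMSO scored. Cytotoxicity monitored by SRB total protein in parallel cultures.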
# [9] = read-out: E-selectin (Homo sapiens) (UniProt P16581); assay: BSK_SAg_Eselectin: BioMAP Diversity Plus: SAg Assay for Eselectin Biomarker Activity (AID 2283091); conditions: primary human HUVEC with PBMC; actives raise or lower the signal
# Method in brief: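 HUVEC co-cultured with PBMC, compound dosed then read at 24 h; E-selectin measured by ELISA. Activity fitted bidirectionally against DMSO as negative control and baseline.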
# [10] = read-out: Monokine induced gamma interferon (MIG), CXCL9 (gene 4283); assay: BSK_SAg_MIG: BioMAP Diversity Plus: SAg Assay for Monokine induced gamma interferon (MIG) Biomarker Activity (AID 2283092); conditions: primary human HUVEC with PBMC; actives raise or lower the signal
# Method in brief: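 Endothelial cells and PBMC were co-cultured, exposed to test chemicals, and sampled 24 h later. MIG was measured by ELISA, and responses were fitted in both directions relative to DMSO.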
# [11] = BSK_SAg_PBMCCytotoxicity: PBMC Cytotoxicity Assessment in the BioMAP Diversity Plus: SAg Assay (AID 2283093); conditions: primary human HUVEC with PBMC;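 note: PBMC viability measured as Alamar Blue reduction fluorescence at 546/580 nm; fitted both ways against DMSO so a hit may be loss or gain of signal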;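 for AC50: PBMC superantigen activated with SEB plus TSST-1 one hour after compound addition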
# Method in brief: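 Compound added to 75,000 PBMC/well for 1 h; SEB and TSST-1 then added at 20 ng/mL final each; 90 h incubation; Alamar Blue 6 h; read 546/580 nm ex/em. Activity fitted bidirectionally relative to DMSO baseline.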
# [12] = read-out: Interleukin-8 (IL8), CXCL8 (gene 3576); assay: BSK_SAg_IL8: BioMAP Diversity Plus: SAg Assay for Interleukin-8 (IL8) Biomarker Activity (AID 2283094); conditions: primary human HUVEC with PBMC; actives raise or lower the signal
# Method in brief: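 Human umbilical vein endothelial cells co-cultured with peripheral blood mononuclear cells; IL-8 measured by ELISA 24 h after chemical dosing. Bidirectional concentration-response fitting used DMSO as negative control and activity baseline.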
# [13] = BSK_SAg_Proliferation: Cell Proliferation Assessment in the BioMAP Diversity Plus: SAg Assay (AID 2283095); conditions: primary human HUVEC with PBMC;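 note: relative cell number as total protein by SRB absorbance in sub-confluent culture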
# Method in brief: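 Human umbilical vein endothelial cells co-cultured with peripheral blood mononuclear cells; total protein measured by sulforhodamine B staining (0.1% SRB after 10% TCA fixation), absorbance at 560 nm, at 96 h. Bidirectional fit against DMSO baseline.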
# [14] = BSK_SAg_SRB: Viability Assessment in the BioMAP Diversity Plus: SAg Assay (AID 2283096); conditions: primary human HUVEC with PBMC;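 note: cells read one day after compound addition; hits may be either gain or loss of signal compared with DMSO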
# Method in brief: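 Total protein by sulforhodamine B staining, 24 h after dosing, in HUVEC–PBMC co-culture; DMSO-referenced bidirectional fitting.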
# [15] = biological target: human CYP19A1, CYP19A1 (gene 1588) (UniProt P11511); assay: NVS_ADME_hCYP19A1: NovaScreen (NVS) CYP450-related Enzyme Activity (ADME) Assay for human CYP19A1 (AID 2283098; active = hit-call score of the fitted dose curve at least 0.9, where 1 is the maximum)
# human CYP19A1, CYP19A1 (gene 1588), sequence (P11511 whole entry, looked up): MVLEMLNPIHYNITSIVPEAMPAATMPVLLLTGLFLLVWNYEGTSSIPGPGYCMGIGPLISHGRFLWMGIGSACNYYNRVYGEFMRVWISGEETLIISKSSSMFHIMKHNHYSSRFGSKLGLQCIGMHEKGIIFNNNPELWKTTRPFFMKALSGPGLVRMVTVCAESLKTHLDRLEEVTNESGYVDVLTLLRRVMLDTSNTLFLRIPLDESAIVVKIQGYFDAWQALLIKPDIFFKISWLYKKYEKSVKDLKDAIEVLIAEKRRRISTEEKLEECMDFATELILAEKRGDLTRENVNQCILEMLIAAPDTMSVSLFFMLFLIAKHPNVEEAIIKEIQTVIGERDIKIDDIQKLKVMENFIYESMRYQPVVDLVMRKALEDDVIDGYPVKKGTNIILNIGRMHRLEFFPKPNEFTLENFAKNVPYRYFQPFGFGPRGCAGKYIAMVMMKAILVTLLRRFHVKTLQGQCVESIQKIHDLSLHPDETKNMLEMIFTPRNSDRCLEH
# Method in brief: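 Biochem, cell-free; recombinant enzyme + specific substrate; fluorescence intensity at 0.5 h post-dose; 10 uM duplicate primary, conc. series for actives; acetonitrile = negative control/baseline; positive and negative controls on every plate.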
# [16] = biological target: human CYP1A1, CYP1A1 (gene 1543) (UniProt P04798); assay: NVS_ADME_hCYP1A1: NovaScreen (NVS) CYP450-related Enzyme Activity (ADME) Assay for human CYP1A1 (AID 2283100; active = hit-call score of the fitted dose curve at least 0.9, where 1 is the maximum)
# human CYP1A1, CYP1A1 (gene 1543), sequence (P04798 whole entry, looked up): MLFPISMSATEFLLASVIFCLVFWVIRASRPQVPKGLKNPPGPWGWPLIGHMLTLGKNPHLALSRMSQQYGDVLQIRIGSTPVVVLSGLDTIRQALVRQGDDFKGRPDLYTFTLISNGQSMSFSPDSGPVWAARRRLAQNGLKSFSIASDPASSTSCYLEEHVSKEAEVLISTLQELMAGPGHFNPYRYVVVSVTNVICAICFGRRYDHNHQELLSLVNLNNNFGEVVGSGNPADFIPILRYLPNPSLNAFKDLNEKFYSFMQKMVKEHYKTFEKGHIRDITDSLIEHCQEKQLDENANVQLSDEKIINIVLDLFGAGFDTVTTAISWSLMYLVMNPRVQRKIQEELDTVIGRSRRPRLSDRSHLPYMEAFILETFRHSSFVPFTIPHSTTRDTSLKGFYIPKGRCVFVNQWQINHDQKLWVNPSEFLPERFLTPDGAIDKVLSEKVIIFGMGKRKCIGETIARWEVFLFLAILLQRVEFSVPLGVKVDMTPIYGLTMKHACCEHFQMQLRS
# Method in brief: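 Cell-free fluorescence assay of recombinant human CYP1A1 activity with a specific substrate, read 1 h after dosing. Compounds were screened in duplicate at 10 uM, then hits tested in concentration-response up to 20 uM; acetonitrile served as baseline.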
# E-selectin (Homo sapiens), sequence (P16581 whole entry, looked up): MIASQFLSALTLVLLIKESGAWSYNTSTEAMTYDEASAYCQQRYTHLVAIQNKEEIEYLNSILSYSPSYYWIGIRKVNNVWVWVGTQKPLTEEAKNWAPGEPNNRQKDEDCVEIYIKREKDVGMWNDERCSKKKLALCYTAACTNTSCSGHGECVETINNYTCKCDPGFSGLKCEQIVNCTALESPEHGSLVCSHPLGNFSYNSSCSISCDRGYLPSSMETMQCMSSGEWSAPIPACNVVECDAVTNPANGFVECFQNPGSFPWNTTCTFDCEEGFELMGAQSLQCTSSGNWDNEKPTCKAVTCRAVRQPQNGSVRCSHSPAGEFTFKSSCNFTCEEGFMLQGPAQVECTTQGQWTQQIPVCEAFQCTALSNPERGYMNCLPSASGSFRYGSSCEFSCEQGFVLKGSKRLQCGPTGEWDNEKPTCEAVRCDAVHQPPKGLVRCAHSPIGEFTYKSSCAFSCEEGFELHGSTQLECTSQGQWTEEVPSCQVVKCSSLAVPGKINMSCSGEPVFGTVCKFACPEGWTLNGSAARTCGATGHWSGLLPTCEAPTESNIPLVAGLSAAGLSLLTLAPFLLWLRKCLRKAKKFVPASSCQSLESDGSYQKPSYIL
# Tumor necrosis factor (Homo sapiens), sequence (P01375 whole entry, looked up): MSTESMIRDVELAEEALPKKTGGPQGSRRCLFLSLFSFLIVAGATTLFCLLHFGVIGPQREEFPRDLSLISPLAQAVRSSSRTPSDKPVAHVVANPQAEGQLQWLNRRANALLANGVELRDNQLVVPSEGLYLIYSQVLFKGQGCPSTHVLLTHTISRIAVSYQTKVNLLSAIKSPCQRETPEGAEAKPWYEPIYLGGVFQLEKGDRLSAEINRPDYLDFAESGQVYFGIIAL
structure (smiles),measurement,setting,value
CCCN(CCC)c1c([N+](=O)[O-])cc(C(F)(F)F)cc1[N+](=O)[O-],outcome,[1],inactive
same,AC50,[2],36.2 µM (active)
same,outcome,[3],inactive
same,AC50,[4],20 µM (active)
same,outcome,[5],inactive
same,outcome,[6],inactive
same,AC50,[7],29.3 µM (active)
same,AC50,"CD38, CD38 (gene 952)",15.2 µM (active)
same,AC50,"CD40, CD40 (gene 958)",29.5 µM (active)
same,AC50,"CD69, CD69 (gene 969)",30.2 µM (active)
same,outcome,[8],inactive
same,AC50,[9],15.4 µM (active)
same,outcome,[10],inactive
same,AC50,[11],15 µM (active)
same,AC50,[12],24.9 µM (active)
same,AC50,[13],24.4 µM (active)
same,AC50,[14],20 µM (active)
same,outcome,[15],inactive
O=[N+]([O-])/N=C1\NCCN1Cc1ccc(Cl)nc1,outcome,[1],inactive
same,outcome,[2],inactive
same,outcome,[3],inactive
same,outcome,[4],inactive
same,outcome,[5],inactive
same,outcome,[6],inactive
same,outcome,[7],inactive
same,outcome,"CD38, CD38 (gene 952)",inactive
same,outcome,"CD40, CD40 (gene 958)",inactive
same,outcome,"CD69, CD69 (gene 969)",inactive
same,outcome,[8],inactive
same,outcome,[9],inactive
same,outcome,[10],inactive
same,outcome,[11],inactive
same,outcome,[12],inactive
same,outcome,[13],inactive
same,outcome,[14],inactive
same,outcome,[15],inactive
O=C(O)COc1ccc(Cl)cc1Cl,outcome,[1],inactive
same,outcome,[2],inactive
same,outcome,[3],inactive
same,outcome,[4],inactive
same,outcome,[5],inactive
same,outcome,[6],inactive
same,outcome,[7],inactive
same,outcome,"CD38, CD38 (gene 952)",inactive
same,outcome,"CD40, CD40 (gene 958)",inactive
same,outcome,"CD69, CD69 (gene 969)",inactive
same,outcome,[8],inactive
same,outcome,[9],inactive
same,outcome,[10],inactive
same,outcome,[11],inactive
same,outcome,[12],inactive
same,outcome,[13],inactive
same,outcome,[14],inactive
O=[N+]([O-])c1c(Cl)c(Cl)c(Cl)c(Cl)c1Cl,outcome,[1],inactive
same,outcome,[2],inactive
same,outcome,[3],inactive
same,AC50,[4],22.4 µM (active)
same,outcome,[5],inactive
same,AC50,[6],25.9 µM (active)
same,AC50,[7],25.5 µM (active)
same,outcome,"CD38, CD38 (gene 952)",inactive
same,outcome,"CD40, CD40 (gene 958)",inactive
same,outcome,"CD69, CD69 (gene 969)",inactive
same,outcome,[8],inactive
same,AC50,[9],20 µM (active)
same,outcome,[10],inactive
same,outcome,[11],inactive
same,outcome,[12],inactive
same,AC50,[13],31.2 µM (active)
same,outcome,[14],inactive
same,outcome,[15],inactive
same,outcome,[16],inactive
CC[C@H](C)[C@H]1O[C@]2(C=C[C@@H]1C)C[C@@H]1C[C@@H](C/C=C(\C)[C@@H](O[C@H]3C[C@H](OC)[C@@H](O[C@H]4C[C@H](OC)[C@@H](O)[C@H](C)O4)[C@H](C)O3)[C@@H](C)/C=C/C=C3\CO[C@@H]4[C@H](O)C(C)=C[C@@H](C(=O)O1)[C@]34O)O2 (tested in a mixture with another compound),AC50,[1],6.51 µM (active)
same,AC50,[2],8.83 µM (active)
same,outcome,[3],inactive
same,AC50,[4],9.77 µM (active)
same,outcome,[5],inactive
same,AC50,[6],10.3 µM (active)
same,AC50,[7],6.17 µM (active)
same,AC50,"CD38, CD38 (gene 952)",7.86 µM (active)
same,AC50,"CD40, CD40 (gene 958)",5.74 µM (active)
same,AC50,"CD69, CD69 (gene 969)",7.28 µM (active)
same,AC50,[8],5.58 µM (active)
same,AC50,[9],5.19 µM (active)
same,AC50,[10],10.8 µM (active)
same,AC50,[11],6.1 µM (active)
same,AC50,[12],4.07 µM (active)
same,AC50,[13],4.56 µM (active)
same,AC50,[14],5.54 µM (active)
same,outcome,[15],inactive
same,outcome,[16],inactive

# Reference: PubChem BioAssay (EPA / NIEHS)
